# Records with an inconclusive call do not appear. The source holds several records for some structures; these can differ, active in one and inactive in another. Calls of active or inactive are those of the source. Rule for the calls, unless noted: active = hit-call score of the fitted dose curve at least 0.9, where 1 is the maximum; inconclusive = response in the unintended direction; inactive = score below 0.9.
# Experiments:
# [1] = target: Glucocorticoid receptor (Homo sapiens) (UniProt P04150); experiment: ATG_GR_TRANS: Attagene TRANS-FACTORIAL HepG2 Assay for human Glucocorticoid Receptor (GR) (AID 2282978); settings: HepG2 Attagene TRANS GR reporter, mRNA transcription;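 note: activators score as hits since higher reporter transcript over DMSO is fitted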
# Summary of the method: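 Transiently transfected HepG2 cells express chimeric NR-GAL4 proteins acting on GAL4-UAS reporter units. Compounds are applied for 24 h. mRNA induction over DMSO is measured by capillary electrophoresis.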
# [2] = target: Bile acid receptor (Homo sapiens) (UniProt Q96RI1); experiment: ATG_FXR_TRANS: Attagene TRANS-FACTORIAL HepG2 Assay for Farnesoid X Receptor (FXR) (AID 2282979); settings: HepG2 Attagene TRANS FXR-GAL4 reporter transcription;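 note: hits raise reporter mRNA above DMSO so AC50 marks FXR activation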
# Summary of the method: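 Read-out: fluorescent reporter transcripts quantified by capillary electrophoresis after RT-PCR of total RNA. Source cells were HepG2 transiently carrying chimeric NR-GAL4 plus GAL4-UAS reporter units, dosed 24 h. Activity fitted upward relative to DMSO baseline.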
# [3] = target: Oxysterols receptor LXR-alpha (Homo sapiens) (UniProt Q13133); experiment: ATG_LXRa_TRANS: Attagene TRANS-FACTORIAL HepG2 Assay for human Liver X Receptor alpha (LXRa) (AID 2282980); settings: HepG2 Attagene TRANS reporter, LXRa transactivation
# Summary of the method: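 Read-out: reporter transcript levels by RT-PCR plus capillary electrophoresis, fluorescence intensity. Transiently transfected HepG2, exogenous NR-GAL4 chimera, GAL4-UAS reporters; 24 h compound exposure. Activity = increase over DMSO negative control.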
# [4] = target: Hepatocyte nuclear factor 4-alpha (Homo sapiens) (UniProt P41235); experiment: ATG_HNF4a_TRANS: Attagene TRANS-FACTORIAL HepG2 Assay for human Hepatocyte Nuclear Factor 4 alpha (HNF4a) (AID 2282982); settings: HepG2 HNF4a transactivation reporter, mRNA readout
# Summary of the method: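 Using HepG2 liver cells transfected with GAL4-UAS reporter units, chemical-induced mRNA increases were assessed after 24 hours. Fluorescent RT-PCR fragments were separated by capillary electrophoresis and compared with DMSO negative controls.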
# [5] = ATG_M_06_TRANS: Attagene TRANS-FACTORIAL HepG2 Assay for M06 Transcription Factor (Internal Marker) (AID 2282983); settings: HepG2 Attagene TRANS M06 internal marker reporter
# Summary of the method: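 Read-out: fluorescent reporter cDNA fragments resolved by capillary electrophoresis after RT-PCR and HpaI cut. Source cells were HepG2 carrying transfected multi-reporter GAL4 constructs, dosed 24 h. Increase over DMSO control analysed.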
# [6] = ATG_M_32_TRANS: Attagene TRANS-FACTORIAL HepG2 Assay for M32 Transcription Factor (Internal Marker) (AID 2282984); settings: HepG2 Attagene TRANS M32 internal marker reporter;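 for outcome: transcript level of a background control reporter unit measured by RT-PCR and capillary electrophoresis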
# Summary of the method: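 Fluorescence-detected mRNA induction, HepG2 liver cells, 24 h after dosing. Multiple GAL4-UAS reporter units introduced by transient transfection; background-control endpoint analysed for gain of signal against DMSO.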
# [7] = target: Nuclear receptor subfamily 4 group A member 2 (Homo sapiens) (UniProt P43354); experiment: ATG_NURR1_TRANS: Attagene TRANS-FACTORIAL HepG2 Assay for human Nuclear Receptor Related Protein 1 (NURR1) (AID 2282985); settings: HepG2 Attagene TRANS reporter, mRNA readout
# Summary of the method: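 Chimeric NR-Gal4 proteins were expressed in human HepG2 cells bearing GAL4-UAS reporter units, and induced reporter mRNA was quantified 24 h post-dosing by RT-PCR and capillary electrophoresis.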
# [8] = target: Oxysterols receptor LXR-beta (Homo sapiens) (UniProt P55055); experiment: ATG_LXRb_TRANS: Attagene TRANS-FACTORIAL HepG2 Assay for human Liver X Receptor beta (LXRb) (AID 2282981); settings: HepG2 Attagene TRANS GAL4-LXRb reporter, mRNA
# Summary of the method: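 Liver-derived HepG2 cells transfected with Gal4-responsive reporters were dosed for 24 h. Activation was scored as rise in reporter mRNA, by RT-PCR and capillary electrophoresis, above DMSO baseline.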
# [9] = target: Transcriptional activator Myb (Homo sapiens) (UniProt P10242); experiment: ATG_Myb_CIS: Attagene CIS-FACTORIAL HepG2 Assay for human Myeloblastosis (Myb) Proto-Oncogene Transcription Factor (AID 2282986; active = hit-call score of the fitted dose curve at least 0.9, where 1 is the maximum; inactive = score below 0.9); settings: HepG2 Attagene CIS-FACTORIAL Myb reporter transcription; actives raise or lower the signal
# Summary of the method: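 Using HepG2 liver cells bearing transiently transfected cis-promoter reporter constructs, the assay measures induction or loss of reporter mRNA after 24 hours of dosing. Detection used fluorescently labeled RT-PCR products separated by capillary electrophoresis.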
# [10] = target: Estrogen-related receptor gamma (Homo sapiens) (UniProt P62508); experiment: ATG_ERRg_TRANS: Attagene TRANS-FACTORIAL HepG2 Assay for human Estrogen-Related Receptor gamma (ERRg) (AID 2282977); settings: HepG2 Attagene TRANS reporter, ERRg transactivation;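 note: hits increase reporter signal over DMSO so potencies reflect activators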
# Summary of the method: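 Exogenous NR-Gal4 chimera activity was assessed in HepG2 cells bearing transfected GAL4-UAS reporters. After 24 h dosing, total RNA underwent RT-PCR, fluorescent primer extension and HpaI digestion before capillary electrophoresis, with gain of signal scored against DMSO.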
# Nuclear receptor subfamily 4 group A member 2 (Homo sapiens), sequence (P43354 whole entry, looked up, the tested form may be a part): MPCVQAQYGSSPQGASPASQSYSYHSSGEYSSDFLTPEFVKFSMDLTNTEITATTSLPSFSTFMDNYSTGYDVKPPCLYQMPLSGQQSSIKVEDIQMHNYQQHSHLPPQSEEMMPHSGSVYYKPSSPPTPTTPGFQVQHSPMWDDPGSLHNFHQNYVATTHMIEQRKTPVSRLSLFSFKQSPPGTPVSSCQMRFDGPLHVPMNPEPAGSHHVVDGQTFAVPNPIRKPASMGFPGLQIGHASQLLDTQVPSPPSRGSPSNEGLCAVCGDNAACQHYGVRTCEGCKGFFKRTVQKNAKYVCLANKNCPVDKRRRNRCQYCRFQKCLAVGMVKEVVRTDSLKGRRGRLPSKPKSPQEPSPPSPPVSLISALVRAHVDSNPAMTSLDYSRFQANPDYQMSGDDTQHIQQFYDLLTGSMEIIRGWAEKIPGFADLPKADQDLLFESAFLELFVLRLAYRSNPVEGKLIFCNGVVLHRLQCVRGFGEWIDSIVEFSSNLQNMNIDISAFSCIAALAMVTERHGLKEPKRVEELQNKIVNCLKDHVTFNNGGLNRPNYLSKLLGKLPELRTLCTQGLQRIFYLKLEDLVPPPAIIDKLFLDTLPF
# Oxysterols receptor LXR-beta (Homo sapiens), sequence (P55055 whole entry, looked up, the tested form may be a part): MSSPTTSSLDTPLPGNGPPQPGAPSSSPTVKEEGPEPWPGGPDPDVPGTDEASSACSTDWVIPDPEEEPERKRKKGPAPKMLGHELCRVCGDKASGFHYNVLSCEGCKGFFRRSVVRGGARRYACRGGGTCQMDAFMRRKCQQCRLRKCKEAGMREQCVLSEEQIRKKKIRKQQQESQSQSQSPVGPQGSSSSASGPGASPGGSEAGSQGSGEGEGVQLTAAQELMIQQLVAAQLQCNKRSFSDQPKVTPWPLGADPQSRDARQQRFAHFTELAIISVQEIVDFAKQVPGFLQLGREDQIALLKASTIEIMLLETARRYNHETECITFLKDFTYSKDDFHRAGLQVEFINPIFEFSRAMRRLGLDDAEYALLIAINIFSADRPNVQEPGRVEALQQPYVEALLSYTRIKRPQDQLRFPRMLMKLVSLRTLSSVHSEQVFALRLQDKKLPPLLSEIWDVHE
# Oxysterols receptor LXR-alpha (Homo sapiens), sequence (Q13133 whole entry, looked up, the tested form may be a part): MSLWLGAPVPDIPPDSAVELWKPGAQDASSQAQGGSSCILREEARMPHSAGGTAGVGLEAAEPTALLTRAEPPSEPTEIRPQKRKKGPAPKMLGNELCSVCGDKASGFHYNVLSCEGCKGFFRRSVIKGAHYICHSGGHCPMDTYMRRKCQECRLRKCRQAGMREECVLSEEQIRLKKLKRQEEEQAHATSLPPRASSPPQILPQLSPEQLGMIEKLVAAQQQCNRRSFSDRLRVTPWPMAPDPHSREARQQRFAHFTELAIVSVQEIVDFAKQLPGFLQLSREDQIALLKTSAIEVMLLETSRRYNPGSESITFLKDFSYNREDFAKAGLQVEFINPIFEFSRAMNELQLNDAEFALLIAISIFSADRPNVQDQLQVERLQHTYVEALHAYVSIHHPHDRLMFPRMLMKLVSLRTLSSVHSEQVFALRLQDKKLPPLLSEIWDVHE
# Hepatocyte nuclear factor 4-alpha (Homo sapiens), sequence (P41235 whole entry, looked up, the tested form may be a part): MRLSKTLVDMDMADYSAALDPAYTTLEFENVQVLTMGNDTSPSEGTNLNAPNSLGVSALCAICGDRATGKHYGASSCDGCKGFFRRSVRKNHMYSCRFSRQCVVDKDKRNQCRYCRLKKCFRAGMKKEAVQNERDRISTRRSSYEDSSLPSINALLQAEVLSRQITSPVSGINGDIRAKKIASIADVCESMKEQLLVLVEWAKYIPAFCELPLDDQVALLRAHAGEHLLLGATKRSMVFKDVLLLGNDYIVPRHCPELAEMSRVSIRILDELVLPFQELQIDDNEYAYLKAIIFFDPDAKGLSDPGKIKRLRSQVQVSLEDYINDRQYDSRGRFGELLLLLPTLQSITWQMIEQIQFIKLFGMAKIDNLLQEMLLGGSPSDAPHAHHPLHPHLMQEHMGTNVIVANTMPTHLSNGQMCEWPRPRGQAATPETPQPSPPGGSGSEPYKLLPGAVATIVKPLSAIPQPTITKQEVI
# Transcriptional activator Myb (Homo sapiens), sequence (P10242 whole entry, looked up): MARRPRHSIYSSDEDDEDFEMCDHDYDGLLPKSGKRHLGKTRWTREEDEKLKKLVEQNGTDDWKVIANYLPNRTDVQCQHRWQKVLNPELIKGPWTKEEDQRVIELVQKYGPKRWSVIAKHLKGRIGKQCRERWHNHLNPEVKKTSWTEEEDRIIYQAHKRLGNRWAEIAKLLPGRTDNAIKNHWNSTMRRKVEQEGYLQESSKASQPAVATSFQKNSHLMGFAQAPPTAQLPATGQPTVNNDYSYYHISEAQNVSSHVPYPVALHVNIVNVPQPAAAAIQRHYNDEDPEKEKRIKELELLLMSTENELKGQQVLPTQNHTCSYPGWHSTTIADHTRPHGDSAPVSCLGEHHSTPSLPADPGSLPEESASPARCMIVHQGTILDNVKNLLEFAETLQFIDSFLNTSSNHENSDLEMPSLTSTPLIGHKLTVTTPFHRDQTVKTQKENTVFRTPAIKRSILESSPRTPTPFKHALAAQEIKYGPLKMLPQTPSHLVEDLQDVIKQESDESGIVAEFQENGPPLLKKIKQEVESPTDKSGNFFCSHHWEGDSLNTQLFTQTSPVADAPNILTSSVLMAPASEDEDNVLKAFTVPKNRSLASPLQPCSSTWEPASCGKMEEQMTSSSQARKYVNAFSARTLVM
# Estrogen-related receptor gamma (Homo sapiens), sequence (P62508 whole entry, looked up, the tested form may be a part): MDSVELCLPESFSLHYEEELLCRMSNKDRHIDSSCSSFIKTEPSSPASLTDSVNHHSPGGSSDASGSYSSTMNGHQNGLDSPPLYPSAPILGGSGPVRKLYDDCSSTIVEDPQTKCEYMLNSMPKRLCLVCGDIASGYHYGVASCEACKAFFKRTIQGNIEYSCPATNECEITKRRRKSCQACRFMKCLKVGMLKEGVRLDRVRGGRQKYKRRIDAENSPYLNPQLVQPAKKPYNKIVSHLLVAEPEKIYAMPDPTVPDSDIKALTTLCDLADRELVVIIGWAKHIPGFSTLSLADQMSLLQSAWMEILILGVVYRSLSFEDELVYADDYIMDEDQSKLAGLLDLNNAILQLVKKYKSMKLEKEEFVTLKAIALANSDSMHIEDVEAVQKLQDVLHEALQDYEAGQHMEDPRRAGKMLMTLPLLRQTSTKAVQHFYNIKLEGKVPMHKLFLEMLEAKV
# Glucocorticoid receptor (Homo sapiens), sequence (P04150 whole entry, looked up, the tested form may be a part): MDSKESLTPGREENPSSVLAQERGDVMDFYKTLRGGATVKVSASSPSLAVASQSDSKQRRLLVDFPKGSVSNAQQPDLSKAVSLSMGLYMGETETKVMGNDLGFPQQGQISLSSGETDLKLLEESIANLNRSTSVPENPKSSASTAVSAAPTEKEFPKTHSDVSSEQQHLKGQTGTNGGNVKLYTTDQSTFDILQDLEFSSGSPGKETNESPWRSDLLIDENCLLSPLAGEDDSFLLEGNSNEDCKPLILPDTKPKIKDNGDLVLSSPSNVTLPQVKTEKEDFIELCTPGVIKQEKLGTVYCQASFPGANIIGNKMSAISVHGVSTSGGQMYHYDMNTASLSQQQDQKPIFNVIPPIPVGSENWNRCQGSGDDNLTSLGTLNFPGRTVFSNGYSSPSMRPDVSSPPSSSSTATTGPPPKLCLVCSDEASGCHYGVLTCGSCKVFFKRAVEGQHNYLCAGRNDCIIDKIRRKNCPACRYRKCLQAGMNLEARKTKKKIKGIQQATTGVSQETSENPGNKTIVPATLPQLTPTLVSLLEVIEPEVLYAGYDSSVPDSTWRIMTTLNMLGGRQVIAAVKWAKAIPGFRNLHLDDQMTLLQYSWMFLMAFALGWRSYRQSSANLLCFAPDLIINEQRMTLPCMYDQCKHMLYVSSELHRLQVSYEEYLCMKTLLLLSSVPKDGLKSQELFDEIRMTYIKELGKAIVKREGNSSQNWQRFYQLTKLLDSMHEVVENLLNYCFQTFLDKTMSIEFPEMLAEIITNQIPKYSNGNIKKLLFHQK
# Bile acid receptor (Homo sapiens), sequence (Q96RI1 whole entry, looked up, the tested form may be a part): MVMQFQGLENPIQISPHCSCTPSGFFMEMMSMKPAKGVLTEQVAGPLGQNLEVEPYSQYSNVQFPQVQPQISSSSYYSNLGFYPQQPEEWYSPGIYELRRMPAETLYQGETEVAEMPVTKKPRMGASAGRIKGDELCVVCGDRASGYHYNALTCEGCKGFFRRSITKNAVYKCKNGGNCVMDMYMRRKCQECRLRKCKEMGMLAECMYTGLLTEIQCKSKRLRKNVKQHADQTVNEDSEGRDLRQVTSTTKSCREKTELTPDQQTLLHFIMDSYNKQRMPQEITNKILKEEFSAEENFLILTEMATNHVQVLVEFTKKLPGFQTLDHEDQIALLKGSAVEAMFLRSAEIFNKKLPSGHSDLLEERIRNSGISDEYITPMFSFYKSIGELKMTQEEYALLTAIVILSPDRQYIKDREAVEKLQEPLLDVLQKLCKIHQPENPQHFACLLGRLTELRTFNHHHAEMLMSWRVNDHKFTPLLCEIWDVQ
structure (smiles),measurement,setting,value
CCCOC(=O)c1ccc(C(=O)OCCC)nc1,outcome,[1],inactive
same,outcome,[2],inactive
same,outcome,[3],inactive
same,outcome,[4],inactive
same,outcome,[5],inactive
same,outcome,[6],inactive
same,outcome,[7],inactive
S=C([S-])NCCNC(=S)[S-].[Mn+2],outcome,[1],inactive
same,outcome,[3],inactive
same,outcome,[8],inactive
same,outcome,[4],inactive
same,outcome,[5],inactive
same,outcome,[9],inactive
CCN(CC)C(=O)c1cccc(C)c1,outcome,[10],inactive
same,outcome,[1],inactive
same,outcome,[2],inactive
same,outcome,[3],inactive
same,outcome,[8],inactive
same,outcome,[4],inactive
same,outcome,[5],inactive
same,outcome,[6],inactive
same,outcome,[9],inactive
CCCCOC(=O)[C@@H](C)Oc1ccc(Oc2ccc(C(F)(F)F)cn2)cc1,outcome,[1],inactive
same,outcome,[2],inactive
same,outcome,[3],inactive
same,outcome,[4],inactive
same,outcome,[6],inactive
same,outcome,[7],inactive
CCC(C)OC(=O)N1CCCCC1CCO (centres undefined),outcome,[10],inactive
same,outcome,[3],inactive
same,outcome,[8],inactive
same,outcome,[4],inactive
same,outcome,[7],inactive
same,outcome,[9],inactive
CCCCCCC(C)OC(=O)COc1nc(F)c(Cl)c(N)c1Cl (centres undefined),outcome,[4],inactive
same,outcome,[5],inactive
same,outcome,[7],inactive
same,outcome,[9],inactive
CSC(=O)c1cccc2nnsc12,outcome,[1],inactive
same,outcome,[5],inactive
same,outcome,[6],inactive
same,outcome,[7],inactive
c1ccc2[nH]c(-c3cscn3)nc2c1,outcome,[1],inactive
same,AC50,[3],27.2 µM (active)
same,outcome,[4],inactive
same,outcome,[5],inactive
same,outcome,[6],inactive
same,outcome,[7],inactive
same,outcome,[9],inactive
O=C(O)C1(C(=O)Nc2ccc(Cl)cc2Cl)CC1,outcome,[2],inactive
same,outcome,[3],inactive
same,outcome,[4],inactive
same,outcome,[6],inactive
C#CCOC(=O)[C@@H](C)Oc1ccc(Oc2ncc(Cl)cc2F)cc1,outcome,[1],inactive
same,outcome,[3],inactive
same,outcome,[5],inactive
COc1c(Cl)ccc(Cl)c1C(=O)O,outcome,[3],inactive
same,outcome,[8],inactive
same,AC50,[7],59.2 µM (active)
CCCCOCCOCCOCc1cc2c(cc1CCC)OCO2,outcome,[2],inactive
same,outcome,[4],inactive
same,outcome,[5],inactive
same,outcome,[6],inactive
same,outcome,[7],inactive
CC(=O)S[C@@H]1CC2=CC(=O)CC[C@]2(C)[C@H]2CC[C@@]3(C)[C@@H](CC[C@@]34CCC(=O)O4)[C@H]12,outcome,[1],inactive
same,outcome,[3],inactive
same,outcome,[4],inactive
same,outcome,[5],inactive
same,outcome,[6],inactive
same,outcome,[7],inactive
CCCOC(=O)NCCCN(C)C,outcome,[3],inactive
same,outcome,[7],inactive
O=C(Nc1ccc([N+](=O)[O-])cc1Cl)c1cc(Cl)ccc1O,outcome,[3],inactive
same,outcome,[4],inactive
N#CSCSc1nc2ccccc2s1,outcome,[1],inactive
same,outcome,[3],inactive
same,AC50,[4],24.1 µM (active)
same,outcome,[4],inactive
same,outcome,[5],inactive
same,outcome,[6],inactive
same,AC50,[7],11.6 µM (active)
same,outcome,[7],inactive
C=CCOC(Cn1ccnc1)c1ccc(Cl)cc1Cl (centres undefined),outcome,[1],inactive
same,outcome,[8],inactive
same,outcome,[4],inactive
same,outcome,[5],inactive
same,outcome,[6],inactive
same,outcome,[7],inactive
CC(=O)[C@H]1CC[C@H]2[C@@H]3CCC4=CC(=O)CC[C@]4(C)[C@H]3CC[C@]12C,outcome,[3],inactive
same,outcome,[8],inactive
same,outcome,[5],inactive
same,AC50,[6],125 µM (active)
same,outcome,[6],inactive
same,outcome,[7],inactive
same,outcome,[9],inactive
N[C@@H](Cc1cc(I)c(Oc2ccc(O)c(I)c2)c(I)c1)C(=O)O,outcome,[1],inactive
same,outcome,[3],inactive
same,outcome,[4],inactive
same,outcome,[5],inactive
same,outcome,[6],inactive
same,AC50,[7],25.8 µM (active)
same,outcome,[7],inactive
CCCCC(CC)COC(=O)c1ccccc1C(=O)O (centres undefined),outcome,[1],inactive
same,outcome,[3],inactive
same,outcome,[5],inactive
same,outcome,[6],inactive
COCCO,outcome,[3],inactive
same,outcome,[4],inactive
same,outcome,[5],inactive
same,outcome,[6],inactive
CCCCCOC(=O)COc1cc(N2C(=O)C3=C(CCCC3)C2=O)c(F)cc1Cl,outcome,[1],inactive
same,outcome,[3],inactive
same,outcome,[4],inactive
same,outcome,[6],inactive
same,outcome,[7],inactive
same,outcome,[9],inactive
CCOC(=O)COc1cc(-n2ncc(C(F)(F)F)c(C)c2=O)c(F)cc1Cl,outcome,[3],inactive
same,outcome,[5],inactive
COC(=O)c1ccc(I)cc1S(=O)(=O)NC(=O)Nc1nc(C)nc(OC)n1,outcome,[8],inactive
same,outcome,[4],inactive
same,outcome,[5],inactive
CC1(C)C(C=C(Cl)Cl)C1C(=O)OCc1cccc(Oc2ccccc2)c1 (centres undefined),outcome,[1],inactive
same,outcome,[3],inactive
same,outcome,[4],inactive
same,outcome,[7],inactive
CC(C)(C)[C@@H](O)[C@@H](Cc1ccc(Cl)cc1)n1cncn1,outcome,[3],inactive
same,outcome,[4],inactive
same,outcome,[5],inactive
CCC(O)=C1C(=O)CC(C(=O)O)CC1=O (centres undefined),outcome,[1],inactive
same,outcome,[3],inactive
same,outcome,[5],inactive
same,outcome,[6],inactive
same,outcome,[7],inactive
same,outcome,[9],inactive
O=C(O)c1ccccc1,outcome,[3],inactive
same,outcome,[4],inactive
same,outcome,[6],inactive
same,outcome,[7],inactive
same,outcome,[9],inactive
CCCCOC(=O)C(C)Oc1ccc(Oc2ccc(C(F)(F)F)cn2)cc1 (centres undefined),outcome,[3],inactive
same,outcome,[8],inactive
same,outcome,[4],inactive
same,outcome,[6],inactive
same,outcome,[7],inactive
same,outcome,[9],inactive
COC(=O)c1ccccc1C(=O)O,outcome,[3],inactive
same,outcome,[5],inactive
same,outcome,[7],inactive
COC(=O)c1ccccc1S(=O)(=O)NC(=O)Nc1nc(OC(F)F)cc(OC(F)F)n1,outcome,[1],inactive
same,outcome,[4],inactive
same,outcome,[6],inactive
same,outcome,[7],inactive
CCOC(=O)[C@H](C)Oc1ccc(Oc2nc3ccc(Cl)cc3o2)cc1,outcome,[1],inactive
same,outcome,[3],inactive
same,outcome,[4],inactive
CCOC(=O)C(C)Oc1ccc(Oc2cnc3cc(Cl)ccc3n2)cc1 (centres undefined),outcome,[1],inactive
same,outcome,[3],inactive
same,outcome,[8],inactive
same,outcome,[7],inactive
CCNc1nc(N)nc(Cl)n1,outcome,[3],inactive
same,outcome,[5],inactive
same,outcome,[6],inactive
same,outcome,[9],inactive
CCCCC(CC)CN1C(=O)C2C3C=CC(C3)C2C1=O (centres undefined),outcome,[1],inactive
same,outcome,[3],inactive
same,outcome,[4],inactive
same,outcome,[6],inactive
same,outcome,[7],inactive
same,outcome,[9],inactive
